Screening results as filed in PubChem BioAssay.
KKLEB tox = cytotoxicity in KKLEB CF airway cells, primary screen, cytotoxicity control for CF NF-kB inhibitor project, cell-based, uHTS, fluorescence assay plates; KKLEB CF airway cells viability, ATPlite luminescence, overnight; stronger effect = lower value; cells stimulated with P. aeruginosa culture filtrate; activity change (cytotoxicity), % at 5 µM; hit rate 0.36% among 360,000; AID 602141, 2011;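 active = corrected activity change at or below -50% at 5 µM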
Shn3 3UTR inh = reduction of Shn3 3'UTR firefly luciferase signal, primary screen, Schnurri-3 inhibitor project, cell-based, Clone20 osteoblasts, set 2 | Clone20 osteoblast Shn3 3'UTR firefly luciferase, 24 h | inhibition, % at 12.5 µM | hit rate 0.52% among 360,000 | AID 588674, 2011;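 active = mean inhibition of at least 75% with every replicate also reaching 75%; inconclusive = mean inhibition at least 75% but some replicate below; inactive = mean inhibition below 75%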
MITF TRPM1 inh = inhibitors of MITF-dependent TRPM1 promoter reporter, primary screen, cell-based, SK-MEL-5, single point, luciferase; SK-MEL-5 TRPM1 promoter luciferase, 24 h; inhibition, % at 12.5 µM; hit rate 0.83% among 330,000; AID 488899, 2010;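 active = mean inhibition across replicates of 60% or more, whatever share of single replicates reaches that level; inconclusive = some that reach 60%, reason not given; inactive = mean inhibition across replicates below 60%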
HIF-2a block = HIF-2a reporter inhibitors, primary screen, luminescence, 786-0 RCC cells; hit rate 0.72% among 360,000; 786-0 RCC cells HIF-2a reporter, luciferase luminescence, overnight; inhibition, % at 18.8 µM;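 active = inhibition of the luminescence signal of 40% or more relative to plate controls, in a single-dose primary screen at 18.75 µM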
CF NFkB block = inhibitors of PAF-induced NF-kB signaling, primary screen, cell-based, GFP fluorescence, uHTS | KKLEB NF-kB-GFP reporter, GFP fluorescence overnight | hit rate 0.86% among 360,000 | AID 588850, 2011 | inhibition, % at 5 µM;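 active = at least 50% inhibition at 5 µM, scaled per plate between neutral and stimulator controls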;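 also: PAF is a Pseudomonas aeruginosa culture filtrate used as stimulus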
Peg3 prom inh-1 = Peg3 promoter-driven luciferase inhibitors, primary screen, cell-based, HeLa, luciferase luminescence; HeLa PEG-Prom luciferase reporter, overnight; hit rate 1.7% among 360,000; inhibition, % at 20 µM; AID 588405, 2011;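 active = inhibition of at least 50% at 20 µM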
Peg3 prom inh-2 = Peg3 promoter reporter inhibitors, retest, confirmation, cell-based, HeLa, luciferase reporter, single concentration. shares compounds with Peg3 prom inh-1. HeLa PEG-Prom luciferase reporter, luminescence, overnight. inhibition, % at 20 µM. hit rate 84% among 1,300;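 active = at 20 µM dose, 40% or more inhibition averaged across four replicates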
CF NFkB inh conf = inhibitors of PAF-induced NF-kB signaling, retest, confirmation, cell-based, GFP fluorescence, single concentration. shares compounds with CF NFkB block. KKLEB CF airway cells, overnight. inhibition, % at 5 µM. hit rate 64% among 1,300. AID 602472, 2012; in the data active = inhibition above about 40%;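 also: stimulus PAF is a Pseudomonas aeruginosa filtrate and not platelet activating factor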
Mdm2 MdmX conf = retested Mdm2-MdmX interaction blockers, confirmation, cell-based, luminescence, single concentration, set 2. SaOS-2 split-luciferase Mdm2/MdmX complementation. shares compounds with HIF-2a block. hit rate 99% among 740. AID 504601, 2011. inhibition, % at 8 µM;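 active = mean inhibition of the luminescence signal across two replicates at or above 26 percent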
HIF-2a inh conf = HIF-2a reporter inhibitor retest, confirmation, luminescence, 786-0 RCC cells; shares compounds with HIF-2a block; HIF-2a luciferase reporter luminescence, overnight; inhibition, % at 18.8 µM; hit rate 56% among 1,800; AID 651580, 2012;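 active = mean inhibition across four replicates of at least 40 percent at the single tested concentration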
HIF-1a counter = HIF-1a luciferase reporter signal reduction – MiaPaCa-2 cells, single concentration, counter-screen for HIF-2a inhibitor project, confirmation; AID 651589, 2012; inhibition, % at 18.8 µM; hit rate 72% among 1,800; MiaPaCa-2 HIF-1a luciferase reporter, desferoxamine, overnight; shares compounds with HIF-2a block;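 active = mean inhibition of the reporter signal across four replicates at the single tested dose of 50% or more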
Each line names hits and unclear results; the compound was inactive in the other large screens (follow-up assays come after a bar, where shown). Sampled rows, rich in hits. Any-hit rate of the full collection: about 2.8%.

Cc1cccc(C)c1NC(=O)c1nc(S(=O)(=O)Cc2ccccc2)ncc1Cl	KKLEB tox -88.5, Shn3 3UTR inh 96.3, MITF TRPM1 inh 90.8, HIF-2a block 76.8, CF NFkB block 94.7, Peg3 prom inh-1 100.2 | Peg3 prom inh-2 97.5 | HIF-2a inh conf 69.5 | HIF-1a counter 91.2
CN1CCN(CCC(=O)N/N=C/c2cc3c(cc2[N+](=O)[O-])OCO3)CC1	none
O=C(COc1ccc(Br)cc1)OCCN1CCCCC1	none
CC(=O)c1c(NCCc2ccccc2)nc(=S)n(-c2ccccc2)c1C	HIF-2a block 92.1, Peg3 prom inh-1 101.1 | Peg3 prom inh-2 98.6 | HIF-2a inh conf inactive | HIF-1a counter inactive
O=[N+]([O-])c1ccc(-c2ccc(/C=N/Nc3nc(NCc4ccccc4)nc(N4CCOCC4)n3)o2)cc1	KKLEB tox -90.3, MITF TRPM1 inh 77.0, HIF-2a block 59.0, CF NFkB block 50.6, Peg3 prom inh-1 99.2 | Peg3 prom inh-2 80.0 | Mdm2 MdmX conf 102.5 | HIF-2a inh conf inactive | HIF-1a counter inactive
COc1cc(C(=O)/C=C/c2cccnc2)c([N+](=O)[O-])cc1OC	HIF-2a block 89.5, Peg3 prom inh-1 69.0 | Peg3 prom inh-2 96.0 | HIF-2a inh conf 73.3 | HIF-1a counter 96.3
CC(=O)c1c(NCc2ccccc2)nc(=O)n(-c2ccccc2)c1C	none
c1ccc2c(c1)oc1c(NCCN3CCOCC3)ncnc12	none
CC(C)c1ccc(/C=N/Nc2ccc(C(=O)O)cc2)cc1	MITF TRPM1 inh 68.5, HIF-2a block 80.7, Peg3 prom inh-1 84.6 | Peg3 prom inh-2 66.9 | HIF-2a inh conf 78.6 | HIF-1a counter inactive
CN(C)c1c([N+](=O)[O-])cc(N2C(=O)C=CC2=O)cc1[N+](=O)[O-]	MITF TRPM1 inh 62.8, HIF-2a block 93.7, Peg3 prom inh-1 104.0 | Peg3 prom inh-2 95.7 | HIF-2a inh conf 56.7 | HIF-1a counter inactive
Cn1c(=O)[nH]c(Nc2ccccc2)c([N+](=O)[O-])c1=O	none
CCn1c(COc2ccccc2)nnc1SCC(=O)Nc1ccc(N2CCOCC2)cc1	none
Cc1nc(SCC(=O)Nc2nc3ccccc3s2)c(C#N)c(C)c1C	Shn3 3UTR inh inconclusive, MITF TRPM1 inh 95.9, HIF-2a block 89.0, Peg3 prom inh-1 92.8 | Peg3 prom inh-2 90.1 | Mdm2 MdmX conf 101.2 | HIF-2a inh conf 94.8 | HIF-1a counter 104.8
O=C(Nc1ccc(N2CCOCC2)cc1)c1cnsn1	MITF TRPM1 inh 79.1, HIF-2a block 75.0, Peg3 prom inh-1 100.8 | Peg3 prom inh-2 74.0 | HIF-2a inh conf 87.8 | HIF-1a counter 83.9
Cc1ccc(S(=O)(=O)N2CCN(C(=O)c3ccc(-n4cncn4)c([N+](=O)[O-])c3)CC2)c(C)c1	none (no result: MITF TRPM1 inh)
COc1ccc(-c2nsc3c(N4CCCCC4C)ncnc23)cc1 (stereo not drawn)	MITF TRPM1 inh 86.0, HIF-2a block 83.7, Peg3 prom inh-1 97.1 | Peg3 prom inh-2 84.9 | HIF-2a inh conf 92.2 | HIF-1a counter 102.5
Cc1cccc(-n2ncc3c(N(C)C4CCCCC4)ncnc32)c1	KKLEB tox -54.3, MITF TRPM1 inh 79.5, HIF-2a block 65.5, Peg3 prom inh-1 75.2 | Peg3 prom inh-2 81.9 | HIF-2a inh conf 81.3 | HIF-1a counter 100.8
CN(Cc1ccco1)Cc1ccc(O)c2ncccc12	none
CCOC(=O)c1c(C)oc2c(F)c(F)c(F)c(F)c2c1=O	MITF TRPM1 inh 99.8, HIF-2a block 64.3, Peg3 prom inh-1 104.7 | Peg3 prom inh-2 99.4 | HIF-2a inh conf 65.8 | HIF-1a counter 100.5
Oc1cc(NCc2ccc(F)cc2)cc2cccnc12	CF NFkB block 51.2 | CF NFkB inh conf inactive
CCOC(=O)c1sc(NC(=O)c2ccc(CC)s2)nc1C	none
CCOC(=O)c1c(SCCN2CCCCC2)n(-c2ccccc2)c(=S)n(-c2ccccc2)c1=O	MITF TRPM1 inh 99.2, HIF-2a block 87.4, Peg3 prom inh-1 108.1 | Peg3 prom inh-2 99.0 | HIF-2a inh conf 67.7 | HIF-1a counter 100.6
COc1cccc(N2CC(C)Cn3c2nc2c3c(=O)[nH]c(=O)n2C)c1 (stereo not drawn)	none
O=C(NCc1cccnc1)/C(=C/c1ccc(-c2cccc(C(F)(F)F)c2)o1)NC(=O)c1ccccc1	none
Cc1cnc(NC(=O)c2ccc3c(c2)OCCO3)s1	KKLEB tox -58.0, MITF TRPM1 inh 81.7, HIF-2a block 77.3, Peg3 prom inh-1 87.1 | Peg3 prom inh-2 80.7 | HIF-2a inh conf 90.2 | HIF-1a counter 80.1
O=S(=O)(Nc1cccc2cccnc12)c1ccccc1	MITF TRPM1 inh 89.5, HIF-2a block 57.8, CF NFkB block 77.5, Peg3 prom inh-1 102.6 | Peg3 prom inh-2 99.5 | CF NFkB inh conf 109.4 | Mdm2 MdmX conf 102.2 | HIF-2a inh conf 62.0 | HIF-1a counter inactive
C[C@@H]1CN([C@@H](C)CO)C(=O)CCCn2nncc2CO[C@@H]1CN(C)S(=O)(=O)c1ccc2c(c1)OCCCO2	none (no result: MITF TRPM1 inh)
O=C(COn1nnc2ccccc21)N1CCN(Cc2ccccc2)CC1	none
CCCN1C=CC(=C2C(=O)c3ccccc3C2=O)C=C1	KKLEB tox -61.0, MITF TRPM1 inh 104.7, HIF-2a block 89.8, Peg3 prom inh-1 105.0 | Peg3 prom inh-2 94.1 | Mdm2 MdmX conf 99.5
O=C(NCCc1ccccc1F)c1ccc2c(c1)OCCO2	Shn3 3UTR inh inconclusive, MITF TRPM1 inh 88.4, HIF-2a block 91.2, Peg3 prom inh-1 106.4 | Peg3 prom inh-2 92.9 | Mdm2 MdmX conf 95.7 | HIF-2a inh conf 96.3 | HIF-1a counter 100.7
